This is one part of a sample in which hits are shown more often than they occur.
PDI turbidity = inhibitors of human PDI, primary screen, biochemical, turbidity, single point, plate reader; Protein disulfide-isomerase (Homo sapiens), P07237; PDI insulin aggregation turbidity, A650, 90 min; inhibition, % at 10 µM; 350,000 compounds, 0.052% hits; AID 588391, 2011;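 active = mean inhibition across replicates of 30% or more, whatever share of single replicates reach that level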
Target sequence (P07237 whole entry, looked up): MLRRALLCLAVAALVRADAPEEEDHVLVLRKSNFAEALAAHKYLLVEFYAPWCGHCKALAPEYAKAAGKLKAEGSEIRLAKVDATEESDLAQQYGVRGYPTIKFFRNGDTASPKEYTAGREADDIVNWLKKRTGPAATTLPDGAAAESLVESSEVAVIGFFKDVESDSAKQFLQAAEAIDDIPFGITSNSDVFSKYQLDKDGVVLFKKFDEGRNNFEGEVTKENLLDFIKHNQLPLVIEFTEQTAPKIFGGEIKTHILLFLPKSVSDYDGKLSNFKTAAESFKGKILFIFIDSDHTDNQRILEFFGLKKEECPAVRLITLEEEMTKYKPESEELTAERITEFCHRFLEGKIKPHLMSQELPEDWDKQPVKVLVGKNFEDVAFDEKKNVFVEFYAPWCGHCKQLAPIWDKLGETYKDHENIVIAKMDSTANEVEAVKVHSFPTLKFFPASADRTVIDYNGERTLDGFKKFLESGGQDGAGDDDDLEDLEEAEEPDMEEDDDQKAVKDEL
ARNT-TACC3 inh = disruptors of ARNT/TACC3 protein interaction, primary screen, biochemical, AlphaScreen, single concentration | Transforming acidic coiled-coil-containing protein 3 (Homo sapiens), Q9Y6A5 | AlphaScreen His-ARNT PAS-B/GST-TACC3 binding, luminescence; TACC3 fragment carries E629A point mutation | inhibition, % at 9.99 µM | 390,000 compounds, 0.66% hits;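 active = mean inhibition of replicates at least 50% and at least half of replicates each reaching 50%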
NRP1-CendR mod = modulators of CendR peptide binding to NRP-1, primary screen, biochemical, fluorescence polarization, uHTS. Neuropilin-1 (Homo sapiens), O14786. FAM-RPARPAR peptide binding to NRP-1. inhibition, % at 25 µM. 360,000 compounds, 0.85% hits. AID 602438, 2012;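 active = inhibition or corrected inhibition above about 18%, plus a signal ratio from 0.5 to 1.5, limit read from the data, passing the limit was not always enough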
PglD inh = C. jejuni PglD acetyltransferase inhibitors, primary screen, biochemical, DTNB colorimetric, single point; AID 602405, 2012; 360,000 compounds, 0.098% hits; purified PglD enzyme, DTNB colorimetric CoA detection; UDP-N-acetylbacillosamine N-acetyltransferase PglD (Campylobacter jejuni); inhibition, % at 12.5 µM; in the data active = inhibition above about 16%, passing the limit was not always enough
ALR H2O2 inh = inhibitors of human ALR sulfhydryl oxidase, primary screen, biochemical, H2O2 detection, HRP-luminol luminescence, single point | FAD-linked sulfhydryl oxidase ALR (Homo sapiens), P55789 | purified ALR, DTT oxidation | inhibition, % (concentration not given with the values) | 290,000 compounds, 3.8% hits | AID 485317, 2010;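 active = mean replicate inhibition above about 79%, with every replicate also reaching it, limit read from the data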
ERp5 inh = inhibitors of ERp5-driven insulin aggregation, primary screen, biochemical, turbidity, absorbance 650 nm, single point | 90 min | AID 651711, 2012 | Protein disulfide-isomerase A6 (Homo sapiens), Q15084 | inhibition, % at 9.99 µM | 350,000 compounds, 0.05% hits;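 active = mean replicate inhibition above about 25%, with every replicate also reaching it, limit read from the data, passing the limit was not always enough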
Hits are given with their value; - = inactive; . = not tested or not shown; ! = not confirmed by another sample.

SMILES	PDI turbidity	ARNT-TACC3 inh	NRP1-CendR mod	PglD inh	ALR H2O2 inh	ERp5 inh
CCOc1ccccc1N1CCN(C(=O)[C@@H]2CCCN2C2=NS(=O)(=O)c3ccccc32)CC1	-	.	-	.	97.1	-
Cc1[nH]c(SCC(=O)Nc2cc(C(N)=O)cc(C(N)=O)c2)nc1Cc1ccccc1	-	-	-	-	97	-
CC(/C=C/C(=O)c1ccc(C)cc1)=C\c1ccccc1	-	-	-	.	-	.
CC(=O)Nc1ccc(C(=O)n2cnc3cc(C)c(C)cc32)cc1	-	-	-	-	98.7	.
CNC[C@@H]1Oc2c(NC(=O)c3nc4ccccc4s3)cccc2C(=O)N([C@H](C)CO)C[C@@H]1C	.	-	.	-	.	-
O=C1CNC[C@H]2[C@@H](c3ccc(C#CC4CCCC4)cc3)[C@@H](CO)N12	.	.	.	.	.	-
CC(C)n1c(=S)[nH]c2ccccc2c1=O	-	-	-	-	-	.
CC(=O)SC(C[N+](=O)[O-])c1cn(C(C)=O)c2ccccc12 (centres undefined)	-	-	-	.	100.1	.
C[C@@H]1CCCCO[C@H](CN(C)S(=O)(=O)c2ccccc2)[C@@H](C)CN([C@H](C)CO)C(=O)c2cc(NC(=O)CCC(F)(F)F)ccc2O1	.	-	.	-	.	-
Cc1nn(C)cc1C(=O)NNC(=S)Nc1ccccc1	-	-	-	-	88	.
C[C@H]1CN([C@@H](C)CO)C(=O)c2cc(NC(=O)Nc3ccc(C(F)(F)F)cc3)ccc2O[C@@H]1CN(C)C(=O)Nc1cccc2ccccc12	.	-	.	-	.	.
C[C@@H]1CN([C@@H](C)CO)C(=O)Cc2cc(NC(=O)CCN3CCOCC3)ccc2O[C@@H]1CN(C)C(=O)Nc1ccc(F)cc1	.	-	.	-	.	-
CC(C)C(CO)N1CCN(Cc2ccccc2)CCC1=O (centres undefined)	-	-	24	-	-	-
O=C(CCl)NN=C(c1ccccc1)c1ccccc1	-	-	-	-	94.3	-
COc1cc(/C=N/N=C/c2c[nH]c(=O)c(C#N)c2Nc2ccccc2)ccc1O	.	.	.	.	78.4	.
COCCN1Cc2cccc(C(=O)N3CCN(c4ccccc4)CC3)c2C1=O	-	-	-	-	95	.
COc1ccc2c3c(n(C)c2c1)[C@H](CO)N(C)CC31CN(C(=O)c2ccccc2F)C1	.	.	.	.	.	-
C[C@H](CO)N1C[C@H](C)[C@H](CN(C)C(=O)[C@H](C)c2ccccc2)OCc2ccccc2-c2c(n(C)c3ccccc23)C1=O	.	.	.	.	.	-
CC=Cc1ccc2n(c1=O)C[C@@H]1[C@@H](CO)[C@H](C(=O)NCc3ccccc3F)N(CC)[C@H]21 (mixture of isomers)	.	-	.	-	.	-
CC(C)NC(=O)N1[C@H](CN(C)C(=O)c2ccccc2)[C@@H](c2ccccc2)[C@@H]1CO	.	-	.	-	.	-
CCN(CC)CC(=O)NN=C(c1ccccc1)c1ccccc1	-	-	-	-	-	.
COc1ccc([C@H]2CC(=O)C=C(c3ccc4c(c3)OCCO4)C2)cc1	-	-	26.1	-	-	-
Cc1ccc(NC(=O)c2cccc(C(=O)Nc3ccc(C)cc3C(=O)O)c2)c(C(=O)O)c1	-	-	-	-	99	-
C[C@@H]1CN([C@@H](C)CO)C(=O)c2cc(-c3ccccc3)cnc2O[C@H]1CN(C)C(=O)Cc1ccccn1	.	-	.	-	.	-
CC1=C([N+](=O)[O-])C(c2ccc(O)c(O)c2)NC(=O)N1 (centres undefined)	-	-	-	-	99	-
SMILES	PDI turbidity	ARNT-TACC3 inh	NRP1-CendR mod	PglD inh	ALR H2O2 inh	ERp5 inh
Cn1c(COc2ccc(F)cc2)nc2ccccc21	-	-	23	-	-	-
CC1(C)C(CC(=O)O)CC1C(=O)O (centres undefined)	-	-	24	-	.	-
O=C(O)c1ccccc1/C=N/n1c(C2CCCCC2)n[nH]c1=S	-	-	-	-	97.7	-
CC(=O)Nc1ccc(Oc2ncccn2)cc1	-	-	-	-	-	.
O=C(c1cc(-c2ccccc2)on1)N1CCCC1	-	-	-	-	-	.
CCOC(=O)c1ccc(NC(=S)NCCCn2ccnc2)cc1	-	35	-	-	-	-
O=C(CSc1nc2ccccc2[nH]1)N=Nc1c(O)[nH]c2ccccc12	-	-	-	-	96	.
CCOc1ccccc1CNc1ccc(N2CCOCC2)c(C(=O)O)c1	-	-	-	-	-	-
CCOC(=O)Nc1sc(C)nc1-c1ccccc1	-	-	-	-	-	-
CCCCCCCCCCCCN1[C@@H](CC(=O)OC)c2cc(C(F)(F)F)ccc2S1(=O)=O	-	-	-	-	-	.
CC[C@]12c3[nH]c4cc(CCC(=O)N(C)C)ccc4c3CCN1C(=O)[C@@H](CC(=O)NCc1ccc(OC)c(OC)c1)C[C@@H]2C(=O)N1CCN(C(=O)c2ccco2)CC1	-	-	-	-	.	-
O=C(CCc1ccccn1)N1CCCC(Nc2ccc(F)cc2)C1 (centres undefined)	-	-	-	-	98.9	-
COc1cccc(CNC(=O)c2cc3c(c(-c4cccc(-c5ccncc5)c4)n2)[C@H](CCO)N([S@@](=O)C(C)(C)C)C3)c1	.	-	.	-	.	-
C[C@H]1CN([C@@H](C)CO)C(=O)c2cc(C#Cc3ccccc3)cnc2O[C@@H]1CN(C)C(=O)C1CC1	.	.	.	-	.	-
COc1ccc(S(=O)(=O)N(C)C[C@H]2OCCCC[C@H](C)Oc3ccc(NC(=O)CCCN(C)C)cc3C(=O)N([C@@H](C)CO)C[C@@H]2C)cc1	.	-	.	-	.	-
CC1CC(=O)c2c(cc3c(-c4c(O)cc(O)c5c(O)c6c(cc45)OC(C)CC6=O)c(O)cc(O)c3c2O)O1 (centres undefined)	.	96	-	-	-	.
Cc1c(C)n2c(SCC(=O)N3CCC(C)CC3)nnc2[nH]c1=O	-	-	24	.	-	-
C=CCN1CCc2cc(O)c(O)cc2C(c2ccccc2)C1 (centres undefined)	-	-	-	-	98	-
CS(=O)(=O)c1ccc(Cl)c(NC(=O)COC(=O)c2ccc(S(=O)(=O)N3CCCC3)cc2)c1	-	-	22	-	-	-
CCOc1ccc(Cc2nnc(SCC(=O)Nc3ccccc3)n(N)c2=O)cc1	-	-	-	-	-	-
O=C(CN1C(=O)NC2(CCCC2)C1=O)Nc1ccccc1N1CCCC1	-	-	-	-	99	-

Assay outcomes (PubChem)
